Bioassay records deposited in PubChem BioAssay by National Center for Advancing Translational Sciences (NCATS).
Shown are actives, neighbours in structure and some others; about 2.6% of the full set was active somewhere.
Cruzain noTriton: cruzain (T. cruzi) inhibition without detergent; P25779; 200,000 tested, 2.3% active; AID 1476; Potency, µM, inactives show max response, negative = inhibition, hits mostly inhibitors; purified cruzain, Z-FR-AMC fluorescence, no detergent;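 further: plate controls were enzyme without inhibitor for no effect and buffer without enzyme for full effect; nearly all actives have a fitted effect of over 40% in size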
Target sequence (P25779 123-467 limits assumed): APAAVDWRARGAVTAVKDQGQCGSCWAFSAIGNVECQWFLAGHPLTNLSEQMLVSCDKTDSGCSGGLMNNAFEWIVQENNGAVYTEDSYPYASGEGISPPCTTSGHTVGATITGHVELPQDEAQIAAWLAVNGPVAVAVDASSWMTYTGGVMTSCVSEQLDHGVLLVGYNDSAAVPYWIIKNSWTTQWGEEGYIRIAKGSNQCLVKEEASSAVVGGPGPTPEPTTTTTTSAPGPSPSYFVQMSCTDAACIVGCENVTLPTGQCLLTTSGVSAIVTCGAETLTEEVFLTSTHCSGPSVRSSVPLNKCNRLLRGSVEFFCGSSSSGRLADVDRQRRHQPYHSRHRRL
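Detergent-free condition (0.00005% Triton X-100) in acetate buffer pH 5.5 with DTT. 1.5 nM enzyme and compound were pre-mixed 15 min, then 2 uM Z-FR-AMC substrate added; reaction progress from fluorescence change between first and third reads (60 s).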
Cruzain Triton: cruzain (T. cruzi) inhibition with detergent; purified cruzain, Z-FR-AMC fluorescence, 0.01% Triton; Potency, µM, for inactives: max response, negative = inhibition, most hits filed as inhibitors; P25779; AID 1478; 200,000 tested, 0.43% active;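 further: plate controls were neutral wells for no effect and buffer without enzyme for full effect; nearly all actives have a fitted effect of over 40% in size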
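Z-FR-AMC hydrolysis (2 uM substrate) by cruzain (1.5 nM) monitored kinetically at ex 360/em 450 nm after 15 min room-temperature compound exposure; 0.01% Triton X-100, pH 5.5, 5 mM DTT.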
* marks the source's active call; other numbers are inactive results; u = inconclusive. The call rests on the fitted dose curve; in most records, active means well fitted curve in the direction sought with a large enough effect; inconclusive means small, poorly fitted or top-dose-only effect, or another doubt; inactive means no such curve, though single readings can be large; an effect the other way counts as inactive or inconclusive. Potency means the concentration at half of the fitted maximal effect.

SMILES | Cruzain noTriton | Cruzain Triton
O=C(/C=C/c1cccc([N+](=O)[O-])c1)Nc1ccc(NC(=O)c2cccs2)cc1 | 20µM* | -8%
CCN(C(=O)CN1C(=O)COc2ccc(S(=O)(=O)N3CCOCC3)cc21)c1cccc(C)c1 | -10% | -1%
Cc1ccc2c(c1)-c1c(ssc1=S)C(C)(C)N2C(=O)c1ccco1 | 16µM* | -16%
O=C(CS(=O)(=O)c1cccc2nsnc12)NCc1ccc(Cl)cc1 | -8% | 2%
CCOc1ccc(CNC(=O)CCCn2nc(C)c3sc4ccccc4c3c2=O)cc1 | 20µM* | -7%
Cc1ccc(CNC(=O)c2c(-c3ccc(F)cc3F)noc2C)o1 | -12% | 1%
O=C(COc1ccc(Cl)cc1)OCc1cc(=O)n2nc(C3CCCCC3)sc2n1 | 11% | -3%
COc1cccc(Nc2sc(C(=O)c3ccc(F)cc3)c(N)c2C(=O)NCc2ccc(C)cc2)c1 | u | 0%
OC[C@@H]1[C@@H](c2ccc(Cl)cc2)C(c2ccc(F)cc2)=NN1c1ccccc1 | 25µM* | 0%
COc1cccc(C2C3=C(N=c4s/c(=C\c5ccc(O)cc5)c(=O)n42)c2ccccc2CC3)c1OC (stereo unspecified) | u | -2%
Cc1ccc(NCCC(=O)c2ccc(Br)cc2)cc1 | 20µM* | -1%
O=C(Nc1nnc(CC2=CCCCC2)s1)c1cccs1 | -9% | -2%
O=C(CCc1nc2cccnc2n1Cc1cccs1)Nc1cccc(Cl)c1 | 0% | -7%
O=C(/C=C/c1cccc([N+](=O)[O-])c1)c1cccs1 | -1% | -2%
Cc1onc(-c2c(Cl)cccc2Cl)c1C(=O)NC(=S)Nc1sc2c(c1C(N)=O)CCC(C)C2 (stereo unspecified) | 4µM* | 3%
CSc1nc(N)c(C#N)c(-c2ccc(Cl)cc2)c1C#N | -14% | -4%
COc1ccc(CNC(=O)c2cc(-c3ccc(OC)c(OC)c3)nc3n[nH]c(-c4ccc(C)cc4)c23)cc1 | u | 1%
Cc1cccc(NC(=O)CSc2nc3ccc(NC(=O)COc4ccc(Cl)cc4)cc3s2)c1 | 7.9µM* | -4%
CC(C)(C)C(=O)NCCc1nc2ccccc2n1CCCCOc1ccc(Cl)cc1 | u | -12%
Cc1ccc(Cc2cnc(NC(=O)c3ccco3)s2)cc1 | -9% | -1%
Cc1cc(C(=O)Cn2nnc(-c3ccc(Cl)cc3)n2)c(C)n1-c1ccccc1 | u | -3%
O=C(NCc1ccccc1)c1cnc(N2CCCCC2)c2ccccc12 | -11% | -6%
Cc1cc(=O)[nH]c2nnc(SCc3ccc(Cl)cc3Cl)n12 | -5% | -1%
CCS(=O)(=O)N1Cc2ccccc2CC1C(=O)Nc1nc2ccc(C)cc2s1 (stereo unspecified) | 13µM* | -7%
COc1cc(NC(=O)C2CCCN(S(=O)(=O)c3cn(C)cn3)C2)cc(OC)c1 (stereo unspecified) | -7% | 0%
SMILES | Cruzain noTriton | Cruzain Triton
CCN1CCCC1Cn1cnc2c([nH]c3ccc(C)cc32)c1=O (stereo unspecified) | -18% | -8%
COc1ccccc1[C@@H]1C(c2cccc(C)c2)=NN(c2ccccc2)[C@H]1C(=O)N1CCOC1=O | 16µM* | -4%
COc1ccc(/C=C/C=C2\N=C(SC)SC2=O)cc1 | -11% | -6%
C[C@@H]1c2ccccc2CN1CC1=NCCN1 | 5% | 2%
Cc1cc2nnc(SCC(=O)NCc3cccs3)n2c(N)n1 | -8% | 1%
COc1ccc(/C=N/Nc2ccccc2)cc1Cn1nc(C)c([N+](=O)[O-])c1C | 13µM* | 3%
Cc1onc(-c2ccccc2Cl)c1C(=O)Nc1nc2c(s1)CCCC2 | 25µM* | -1%
Cc1ccc(NC(=O)c2nn(C34CC5CC(CC(C5)C3)C4)cc2[N+](=O)[O-])cc1 | u | -3%
Nc1cc(OC(=O)c2ccco2)nn1S(=O)(=O)c1ccc(F)cc1 | 20µM* | 25µM*
Cc1nc(NC(=O)/C=C/c2ccccc2)sc1C(=O)Nc1ccccc1 | -19% | 3%
O=C(Cn1c(=O)nc(-c2ccccc2F)c2cc(Cl)ccc21)Nc1ccccc1C(F)(F)F | u | -4%
CCCc1nn2c(=O)cc(COC(=O)c3ccc(NC(=O)c4cccs4)cc3)nc2s1 | 26% | 1%
CCOc1ccc(NC(=O)CC2C(=O)N(c3cccc(C)c3)C(=O)N2Cc2cccnc2)cc1 (stereo unspecified) | u | -4%
O=C(Cc1ccccc1)Nc1nc2ccccc2[nH]1 | 2% | 0%
Cc1cc(C)cc(-c2cc3c(c(-c4c(O)c(-c5cc(C)cc(C)c5)cc5c4CCCC5)c2O)CCCC3)c1 | 16µM* | 1%
CCc1ccc(C2Sc3ccccc3NC3=C2C(=O)c2ccccc23)cc1 (stereo unspecified) | u | -8%
